For 38 molecules, growth results are on record in PubChem BioAssay (NCI).

About 83,000 compounds went through this panel and 20% of them were active in at least one assay; those are over-represented in the sample as a whole.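 The endpoint reported here, percent growth, reads 100 for growth as untreated, 0 for no net growth and -100 for all cells dead.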 Calls of active or inactive are those of the source. How the source made its calls: active means growth percent below 10; inactive means the rest.

The first test has as its system OVCAR-8 ovarian. Kind of test: NCI-60 one-dose screen, 48 h (100 = growth as untreated, 0 = no growth, -100 = all killed). The settings on record: 10 µM unless noted.
Turning to `CCC1S/C(=N\N=C(/C)c2cccs2)N(c2ccccc2)C1=O` (stereo unspecified), the growth was 97.3% (inactive).

Regarding `COc1ccc2c(c1)/C(=C/c1c(-c3cc(OC)c(OC)c(OC)c3Br)nc3sccn13)C(=O)N2`, the growth is 99.6% (inactive).

As for `N#CC(C#N)=C(C#N)c1c[nH]c2ccccc12`, the growth is 87.7% (inactive).

Take `CNC(=O)NN`: the growth was 97.5% (inactive).

On to `ClC1c2ccccc2CCc2ccccc21`, for which the growth is 94.7% (inactive).

For `COc1ccc(-c2cc3ccc(N(C)C)cc3nc2N)c(F)c1`, the growth was 26.3% (inactive).

As to `CCOC(=O)C(C)(CSSCC(C)(NC(=O)c1ccc2ccccc2c1)C(=O)OCC)NC(=O)c1ccc2ccccc2c1` (stereo unspecified), the growth is 90.6% (inactive).

On to `COc1ccc(-c2cc(-c3nnc(SC/C(=N\O)c4ccccc4)n3-c3ccccc3)c3ccccc3n2)cc1`, for which the growth is 98.7% (inactive).

Take `CC(=O)Nc1ccc([I+]c2ccc([N+](=O)[O-])cc2)cc1`: the growth is 95% (inactive).

As for `O=[N+]([O-])c1ccc(NS(=O)(=O)c2ccccc2)c2ccccc12`, the growth is 63.1% (inactive).

On to `COc1ccc(-c2c(C#N)cnc(N)c2-c2nc3cc(C)c(C)cc3[nH]2)cc1`, for which the growth is 43.6% (inactive).

For `S=c1n(CNc2ccc(Cl)nn2)nc(-c2cc(Cl)cc(Cl)c2Cl)n1/N=C/c1ccc(Cl)cc1`, the growth was 114% (inactive).

Take `Cc1ccc2c(c1)Nc1ccc(C)cc1C2(C)C`: the growth was 103% (inactive).

On to `Clc1ccc2c(NCCNc3nc(Cl)nc4ccccc34)ccnc2c1`, for which the growth was -62.5% (active).

Regarding `CN1CCN(Cn2nc(-c3cc(Cl)cc(Cl)c3Cl)n(/N=C/c3ccc(Cl)cc3)c2=S)CC1`, the growth is 93.5% (inactive).

Turning to `C=C1C(=O)O[C@H]2[C@H]1CC/C(COC(=O)c1ccc(Cl)nc1)=C\CC[C@@]1(C)O[C@@H]21`, the growth was -8.23% (active).

For `COc1ccc(/C=N/C2=NNC(C)(c3ccccc3O)N2C(Cc2c[nH]c3ccccc23)C(=O)O)cc1` (stereo unspecified), the growth was 17.1% (inactive).

For `COc1ccc(/C=C/C(=O)/C=C(/C=C/c2ccc(OC)c(OC)c2OC)OB(F)F)c(OC)c1OC`, the growth is 10% (inactive).

Turning to `Cc1cc(N2CCOCC2)nc(N(CCNc2ccnc3cc(Cl)ccc23)Cc2ccco2)n1`, the growth is 34.6% (inactive).

As to `NN=C(c1ccc(Cl)cc1)c1ccc(Cl)cc1`, the growth was 104% (inactive).

For the molecule `Cc1cc2c(cc1C)N(C(=O)CCl)CCN2C(=O)CCl`, the growth is -4.44% (active).

As to `COc1cccc(/C=N/C(=S)NC2(C)C3CCC(C3)C2(C)C)c1O` (stereo unspecified), the growth is 85.4% (inactive).

In the case of `CC(=O)c1cc2c(N)c(C(=O)Nc3cccc(Cl)c3)sc2nc1C`, the growth was 83.5% (inactive).

As to `CCOC(=O)c1cnc2c(OC)ccc(OC)c2c1Cl`, the growth is 101% (inactive).

`CCOc1cccc(Nc2nc(N)nc3[nH]c4ccc(O)cc4c23)c1`: the growth is 77.6% (inactive).

Regarding `CC(C)CCC[C@@H](C)[C@H]1CC[C@H]2[C@@H]3CC=C4N(c5ccccc5)C(=O)CC[C@]4(C)[C@H]3CC[C@]12C`, the growth was 109% (inactive).

As for `C=C(C)[C@@H]1C/C=C(\COC(=O)[C@H](OC(C)=O)C(NC(=O)c2ccccc2)c2ccccc2)CC[C@H]2O[C@]2(C)CC/C=C(\C)CC1` (stereo partly specified), the growth is 86.7% [5 µM] (inactive).

Regarding `C/C(=N/NC(=O)Cn1c2ccccc2c2ccncc21)c1cccs1`, the growth is 92.8% (inactive).

`CC(=S)Nc1ccccc1`: the growth was 94.5% (inactive).

With `Nc1ccc(S(=O)(=O)Nc2cc(I)cc(I)c2)cc1`, the growth was 107% (inactive).

Take `Cc1cn([C@]2(CF)O[C@H](CO)C2C)c(=O)[nH]c1=O` (stereo partly specified): the growth was 110% (inactive).

As for `COc1cc(NC(C)CCCN2C(=O)c3ccccc3C2=O)c2nccc(C)c2c1OC` (stereo unspecified), the growth is 91.6% (inactive).

For the molecule `O=C(O)c1ccccc1C(=O)c1ccc(I)cc1`, the growth was 107% (inactive).

Turning to `CC(C(=O)O)N1C(N)=NNC1c1ccccc1O` (stereo unspecified), the growth was 90.2% (inactive).

`COc1ccc(C2=NN(C(=O)COc3ccc(Cl)cc3)C(O)(c3cc(F)c(Cl)cc3Cl)C2)cc1OC` (stereo unspecified): the growth was 5.4% (active).

Take `CCCCNC(=O)Oc1ccc(/C(=C(/CC)Cc2ccccc2)c2ccc(OCCCN(C)C)cc2)cc1`: the growth was 87% (inactive).

`COc1ccc(C(=O)Cn2cnc3c(Nc4cc(C(=O)Nc5ccc(N6CCN(CCO)CC6)cc5)ccc4C)ncnc32)cc1`: the growth is 104% (inactive).

Take `COc1cc(NC(=O)c2cc(OC)c3ccn(C)c3c2)cc2c1C[C@]1(C)CC[C@@H](O)C(C)(C)[C@H]1O2`: the growth was 75.8% (inactive).

A further test has as its system OVCAR-5 ovarian. The description is as above. The settings on record: 10 µM unless noted.
`CCC1S/C(=N\N=C(/C)c2cccs2)N(c2ccccc2)C1=O` (stereo unspecified): the growth is 111% (inactive).

In the case of `COc1ccc2c(c1)/C(=C/c1c(-c3cc(OC)c(OC)c(OC)c3Br)nc3sccn13)C(=O)N2`, the growth is 105% (inactive).

Consider `N#CC(C#N)=C(C#N)c1c[nH]c2ccccc12`, for which the growth is 102% (inactive).

`CNC(=O)NN`: the growth was 82.5% (inactive).

Turning to `ClC1c2ccccc2CCc2ccccc21`, the growth was 86.4% (inactive).

In the case of `COc1ccc(-c2cc3ccc(N(C)C)cc3nc2N)c(F)c1`, the growth is 69.6% (inactive).

Turning to `CCOC(=O)C(C)(CSSCC(C)(NC(=O)c1ccc2ccccc2c1)C(=O)OCC)NC(=O)c1ccc2ccccc2c1` (stereo unspecified), the growth was 127% (inactive).

As to `COc1ccc(-c2cc(-c3nnc(SC/C(=N\O)c4ccccc4)n3-c3ccccc3)c3ccccc3n2)cc1`, the growth was 119% (inactive).

`CC(=O)Nc1ccc([I+]c2ccc([N+](=O)[O-])cc2)cc1`: the growth is 116% (inactive).

Turning to `O=[N+]([O-])c1ccc(NS(=O)(=O)c2ccccc2)c2ccccc12`, the growth was 84.4% (inactive).

Consider `COc1ccc(-c2c(C#N)cnc(N)c2-c2nc3cc(C)c(C)cc3[nH]2)cc1`, for which the growth is 102% (inactive).

For the molecule `S=c1n(CNc2ccc(Cl)nn2)nc(-c2cc(Cl)cc(Cl)c2Cl)n1/N=C/c1ccc(Cl)cc1`, the growth is 100% (inactive).

As to `Cc1ccc2c(c1)Nc1ccc(C)cc1C2(C)C`, the growth is 105% (inactive).

As for `Clc1ccc2c(NCCNc3nc(Cl)nc4ccccc34)ccnc2c1`, the growth was -49.9% (active).

As to `CN1CCN(Cn2nc(-c3cc(Cl)cc(Cl)c3Cl)n(/N=C/c3ccc(Cl)cc3)c2=S)CC1`, the growth is 96.3% (inactive).

For `C=C1C(=O)O[C@H]2[C@H]1CC/C(COC(=O)c1ccc(Cl)nc1)=C\CC[C@@]1(C)O[C@@H]21`, the growth is 27.2% (inactive).

Take `COc1ccc(/C=N/C2=NNC(C)(c3ccccc3O)N2C(Cc2c[nH]c3ccccc23)C(=O)O)cc1` (stereo unspecified): the growth was 69.4% (inactive).

As to `COc1ccc(/C=C/C(=O)/C=C(/C=C/c2ccc(OC)c(OC)c2OC)OB(F)F)c(OC)c1OC`, the growth is 62.9% (inactive).

As to `Cc1cc(N2CCOCC2)nc(N(CCNc2ccnc3cc(Cl)ccc23)Cc2ccco2)n1`, the growth is 101% (inactive).

With `NN=C(c1ccc(Cl)cc1)c1ccc(Cl)cc1`, the growth was 95% (inactive).

Consider `Cc1cc2c(cc1C)N(C(=O)CCl)CCN2C(=O)CCl`, for which the growth was -74.4% (active).

`COc1cccc(/C=N/C(=S)NC2(C)C3CCC(C3)C2(C)C)c1O` (stereo unspecified): the growth is 102% (inactive).

For the molecule `CC(=O)c1cc2c(N)c(C(=O)Nc3cccc(Cl)c3)sc2nc1C`, the growth is 113% (inactive).

In the case of `CCOC(=O)c1cnc2c(OC)ccc(OC)c2c1Cl`, the growth is 109% (inactive).

In the case of `CCOc1cccc(Nc2nc(N)nc3[nH]c4ccc(O)cc4c23)c1`, the growth is 63.1% (inactive).

For the molecule `CC(C)CCC[C@@H](C)[C@H]1CC[C@H]2[C@@H]3CC=C4N(c5ccccc5)C(=O)CC[C@]4(C)[C@H]3CC[C@]12C`, the growth is 102% (inactive).

As for `C=C(C)[C@@H]1C/C=C(\COC(=O)[C@H](OC(C)=O)C(NC(=O)c2ccccc2)c2ccccc2)CC[C@H]2O[C@]2(C)CC/C=C(\C)CC1` (stereo partly specified), the growth was 88.7% [5 µM] (inactive).

With `C/C(=N/NC(=O)Cn1c2ccccc2c2ccncc21)c1cccs1`, the growth is 112% (inactive).

`CC(=S)Nc1ccccc1`: the growth is 99.8% (inactive).

Regarding `Nc1ccc(S(=O)(=O)Nc2cc(I)cc(I)c2)cc1`, the growth is 86.5% (inactive).

For `Cc1cn([C@]2(CF)O[C@H](CO)C2C)c(=O)[nH]c1=O` (stereo partly specified), the growth is 94.5% (inactive).

Regarding `COc1cc(NC(C)CCCN2C(=O)c3ccccc3C2=O)c2nccc(C)c2c1OC` (stereo unspecified), the growth is 110% (inactive).

Consider `O=C(O)c1ccccc1C(=O)c1ccc(I)cc1`, for which the growth is 107% (inactive).

As for `CC(C(=O)O)N1C(N)=NNC1c1ccccc1O` (stereo unspecified), the growth is 108% (inactive).

Consider `COc1ccc(C2=NN(C(=O)COc3ccc(Cl)cc3)C(O)(c3cc(F)c(Cl)cc3Cl)C2)cc1OC` (stereo unspecified), for which the growth was 82.8% (inactive).

Regarding `CCCCNC(=O)Oc1ccc(/C(=C(/CC)Cc2ccccc2)c2ccc(OCCCN(C)C)cc2)cc1`, the growth is 85.6% (inactive).

As to `COc1ccc(C(=O)Cn2cnc3c(Nc4cc(C(=O)Nc5ccc(N6CCN(CCO)CC6)cc5)ccc4C)ncnc32)cc1`, the growth is 104% (inactive).

Consider `COc1cc(NC(=O)c2cc(OC)c3ccn(C)c3c2)cc2c1C[C@]1(C)CC[C@@H](O)C(C)(C)[C@H]1O2`, for which the growth was 81.4% (inactive).
